Source: PubChem
Shown are actives, neighbours in structure and some others; about 19% of the full set was active somewhere.
HT1080 IDH1KD tx = toxicity to HT-1080 IDH1 knockdown cells (counter line); HT-1080 IDH1 knockdown viability, ATP luminescence, 48 h; Potency, µM (series often up to 46.1 µM), hits mostly cytotoxic; 360,000 tested, 2% active
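After a 2 h attachment period, IDH1KD HT-1080 cells took pin-transferred compound for 48 h at 37 °C; ATP-based luminescence after 10 min room-temperature reagent incubation reported viability.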
IL1B secr inh = blocks inflammasome-driven IL-1 beta release; 360,000 tested, 4.7% active; AID 743279; activity change, % at 57.5 µM; THP-1 LPS/ATP IL-1B secretion, AlphaLISA, 16 h; stronger effect = lower value; in the data active = activity change below about -50%; inconclusive = mostly about -30% to -49%
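Secreted IL-1B measured by AlphaLISA bead assay after 16 h compound exposure of THP-1 cells; compounds (final up to 57.5 uM) added 1 h before LPS (250 ng/mL) and ATP (1.25 mM) stimulation; lower signal means less secretion.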
TDP1 cell CPT = growth inhibition of DT40 Tdp1-/-;hTDP1 cells with camptothecin (screen for TDP1 inhibitors). Potency, µM (highest dose often 46.2 µM), hits mostly inhibitors. 420,000 tested, 12% active. chicken DT40 Tdp1-/-;hTDP1 cells + 20 nM CPT, ATP luminescence, 48 h. AID 686979; note: nearly all actives have a fitted effect of over 55% in size
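Cell growth measured by CellTiter-Glo luminescence after a minimum 48 h, 37 C compound exposure with 20 nM CPT in Tdp1-knockout DT40 cells stably expressing hTDP1, seeded 400/well; qHTS titration format.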
HT1080-NT tox = kills 2HG-producing HT-1080-NT fibrosarcoma cells. HT-1080-NT fibrosarcoma viability, CellTiter-Glo ATP luminescence, 48 h. 360,000 tested, 1.6% active. Potency, µM (titrated, usually from 46.1 µM), hits mostly cytotoxic. AID 686970;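 note: NT is the 2HG producing partner of a matched IDH1 knockdown line; nearly all actives have a fitted effect of over 55% in size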
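HT-1080-NT; 750 cells/well; 5% FBS RPMI; 48 h compound, 37 degrees C; CellTiter-Glo luminescence; curve fitting and curve-class assignment.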
uPA surface inh = cell surface uPA generation inhibition. Potency, µM (titrated, usually from 38.3 µM), usual class: inhibitors. 330,000 tested, 0.31% active. cell surface uPA generation assay, qHTS; active = well fitted inhibition curve with a large enough effect; inconclusive = small, poorly fitted or top-dose-only effect; inactive = no such curve, though single readings can be large or run the other way; tested in mouse RAW 264.7 cells; note: nearly all actives have a fitted effect of over 55% in size
DT40 TDP1 no CPT = qHTS for Inhibitors of human tyrosyl-DNA phosphodiesterase 1 (TDP1): qHTS in cells in absence of CPT; DT40 Tdp1-/- hTDP1 cells, no CPT, ATP luminescence, 48 h; Potency, µM (highest dose often 46.2 µM), hits mostly inhibitors; 420,000 tested, 15% active; note: nearly all actives have a fitted effect of over 55% in size
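Chicken DT40 Tdp1-/- cells stably complemented with human TDP1 were seeded at 400 cells/well with DMSO in place of 20 nM camptothecin. After compound pinning, cells grew at least 48 hr at 37 °C; viability read by CellTiter-Glo luminescence.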
A number is an active result; 0 = inactive; ? = inconclusive; - = not tested or not shown; ! = not confirmed by another sample; [ ] = remark or other dose. Unless noted, calls come from the whole dose curve; as a rule, active = well fitted curve in the direction sought with a large enough effect; inconclusive = small, poorly fitted or top-dose-only effect, or another doubt; inactive = no such curve, though single readings can be large; an effect the other way counts as inactive or inconclusive.

SMILES	HT1080 IDH1KD tx	IL1B secr inh	TDP1 cell CPT	HT1080-NT tox	uPA surface inh	DT40 TDP1 no CPT
CN(C)c1nc2c(N)ncnc2n1[C@H]1O[C@@H](CO)[C@H](O)[C@@H]1O	0	0	0	0	0	0
COc1ccc(/C=N/NC(=O)c2cccs2)c2ccccc12	?	0	?	0	0	8.2µM
Cc1c(C(=O)NC(=S)N(Cc2ccccc2)c2ccccn2)cccc1[N+](=O)[O-]	0	0	?	0	0	0
CCC1(CC)C(C#N)C(=O)NC(=O)C1C#N (stereo not drawn)	0	0	0	0	0	0
COc1ccc(-c2cc(C(=O)Nc3cccc(O)c3)on2)cc1OC	-	-	0	-	-	0
CCOC(=O)C(C)OC(=O)C1=C(C)NC(=O)NC1c1ccc2c(c1)OCO2 (stereo not drawn)	0	0	3.7µM	0	0	4.1µM
COc1ccc(Oc2ncc3nc(-c4ccc(Cl)cc4)c(=O)n(C)c3n2)cc1	-	-	0	-	-	0
COCCNc1nc2c(c(=O)n(C)c(=O)n2C)n1Cc1cccc(C(F)(F)F)c1	0	0	3.3µM	0	0	3.7µM
Cc1c(C=O)c(=O)n(-c2ccccc2)n1-c1ccccc1	0	0	0	0	0	0
Cn1cc([N+](=O)[O-])c(C(=O)Nc2nc(-c3ccc(Cl)cc3)cs2)n1	3.26µM	-120.4	?	2.91µM	0	?
COc1ccccc1N1CCN(C2CCCN(C(=O)CC(F)(F)F)C2)CC1 (stereo not drawn)	0	0	0	0	0	0
COc1cc(C(=O)OC(C)C(=O)Nc2ccc3c(c2)OCO3)ccc1OCc1c(C)noc1C (stereo not drawn)	0	0	0	0	0	0
CC1CC(C)CN(CC(O)COCc2ccccc2F)C1 (stereo not drawn)	0	0	0	0	0	0
O=C(c1ccc(Cl)c(Cl)c1)N1CCN(c2ccccn2)CC1	0	0	0	0	0	0
COc1ccc(N2CC(C(=O)Nc3cc(C(F)(F)F)ccc3N3CCCC3)CC2=O)c(OC)c1 (stereo not drawn)	21µM	0	?	21µM	0	23µM
Cc1cc(N2O[C@]34C=C[C@]25C[C@@H](O)CC[C@]5(C)C3CC[C@]2(C)[C@@H]([C@H](C)/C=C/[C@H](C)C(C)C)CC[C@H]24)no1 (stereo partly drawn)	0	0	12µM	0	0	9.2µM
COc1cccc(CNC(=O)CSc2ncc(S(=O)(=O)c3ccc(Br)cc3)c(=O)[nH]2)c1	-	-	0	-	-	0
CC1(C)C2(C#N)C(=O)NC(=O)C12C#N (stereo not drawn)	0	0	0	0	0	0
O=S(=O)(NCc1ccccc1)c1ccc(NC(=S)NCc2ccco2)cc1	0	0	?	0	0	11.6µM
CC(C)CN(C(=O)COC(=O)CCC(=O)c1ccc(F)cc1)c1c(N)n(Cc2ccccc2)c(=O)[nH]c1=O	0	0	0	0	0	0
Cc1ccc(C(C)C)c(OCC(=O)Nc2cc(-c3nc4ccccc4[nH]3)ccc2C)c1	-	-	4.6µM	-	-	3.7µM
COc1c(-c2ccc(O)c(O)c2)oc2cc(O)cc(O)c2c1=O	0	0	10µM!	0	?	9.2µM!
O=C(CNC(c1ccccc1)c1ccccc1)Nc1cc([N+](=O)[O-])ccc1Cl	0	0	21µM	0	0	16µM
COc1ccc(OC)c(CNC(=O)C2CCN(c3nc4ccccc4nc3C(F)(F)F)CC2)c1	-	-	0	-	-	0
O=C(Nc1ccc(Cl)cc1)C1Cc2c(-c3cccc(F)c3)ccnc2O1 (stereo not drawn)	?	-64	?	?	-	18µM
